# Experiments:
# Settings in all cases: concentration: 1 μM, replicates: in singlicate; n = 1
# MTOR = tested on: MTOR
# MUSK = tested on: MUSK
# MYLK2 = tested on: MYLK2
# MYLK4 = tested on: MYLK4
# MYLK = tested on: MYLK
# MYO3A = tested on: MYO3A
# MYO3B = tested on: MYO3B
# NDR1 = tested on: T1, NDR1
# T1 construct: gene STK38
# NDR2 = tested on: NDR2
# NEK10 = tested on: NEK10
# NEK11 = tested on: NEK11
# NEK1 = tested on: NEK1
# NEK2 = tested on: NEK2
# NEK3 = tested on: NEK3
# NEK4 = tested on: NEK4
# NEK5 = tested on: NEK5
# NEK6 = tested on: NEK6
# NEK7 = tested on: NEK7
# NEK9 = tested on: NEK9
# NIK = tested on: T2, NIK
# T2 construct: gene MAP3K14
# 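Further: KINOMEscan kinase panel screen.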
Compound,%Inh (MTOR),%Inh (MUSK),%Inh (MYLK2),%Inh (MYLK4),%Inh (MYLK),%Inh (MYO3A),%Inh (MYO3B),%Inh (NDR1),%Inh (NDR2),%Inh (NEK10),%Inh (NEK11),%Inh (NEK1),%Inh (NEK2),%Inh (NEK3),%Inh (NEK4),%Inh (NEK5),%Inh (NEK6),%Inh (NEK7),%Inh (NEK9),%Inh (NIK)
N#Cc1cnc2cc(-c3cnc(CNCCN4CCOCC4)s3)ccc2c1Nc1ccc(Oc2ccccc2)cc1 [GW664114],12%,3%,0%,13%,6%,55%,48%,14%,0%,4%,25%,0%,82%,20%,1%,0%,0%,0%,17%,0%
COC(=O)Nc1nc2ccc(Oc3ccc(CC(=O)Nc4cc(C(F)(F)F)ccc4F)cc3)cc2[nH]1 [GW680903],26%,95.5%,0%,0%,10%,12%,0%,0%,0%,21%,0%,0%,0%,6%,14%,13%,0%,0%,45%,25%
Cc1ccc(NC(=O)c2ccnc(N3CCCCC3)c2)cc1-c1ccc(C(=O)NCC2CC2)cc1 [GW775610],9%,0%,15%,0%,0%,0%,3%,0%,5%,0%,0%,0%,0%,4%,0%,0%,0%,8%,20%,15%
O=C(Nc1n[nH]c2cc(-c3cccs3)ccc12)C1CC1 [SB-731284],42%,0%,87%,24%,52%,0%,0%,27%,0%,27%,18%,0%,0%,20%,39%,0%,0%,0%,0%,14%
Fc1cc(Cl)ccc1Nc1ccnc2cc(-c3ccc(CN4CCOCC4)o3)ccc12 [GW560109],1%,0%,8%,1%,47%,0%,1%,0%,0%,0%,0%,0%,13%,0%,15%,1%,0%,3%,0%,4%
Cc1nn2c(=O)cc(N3CCO[C@H](C)C3)nc2n1Cc1cccc(Cl)c1Cl [GSK2373693],61%,14%,6%,2%,0%,0%,0%,0%,0%,0%,0%,0%,18%,0%,0%,75%,0%,0%,0%,21%
Cl.O=C(Nc1ccc(Oc2ccc3[nH]c(NC(=O)c4ccco4)nc3c2)cc1)Nc1cc(C(F)(F)F)ccc1F [GW683134],5%,98.6%,75%,3%,0%,0%,9%,0%,0%,0%,0%,0%,2%,0%,0%,0%,0%,0%,79%,13%
CC(C)(C)c1ccc(C(=O)Nc2cn3cc(-n4ccnc4)ccc3n2)cc1,10%,1%,18%,2%,0%,0%,0%,8%,7%,0%,0%,0%,0%,35%,0%,13%,2%,0%,3%,0%
Cc1ccc(NC(=O)c2cccc(N3CCCCC3)c2)cc1-c1ccc(C(=O)NCC2CC2)cc1 [GSK1917008],14%,1%,9%,9%,17%,0%,12%,0%,0%,0%,0%,27%,16%,11%,23%,12%,0%,13%,35%,68%
COc1cc(Nc2ccnc3cc(-c4ccncc4)ccc23)cc(OC)c1OC.Cl [GW494610],20%,10%,13%,0%,84%,19%,6%,17%,0%,0%,8%,0%,0%,0%,0%,5%,1%,0%,4%,0%
CC(C)NCC(Cc1ccccc1)NC(=O)c1cc(Br)c(-c2ccnc3[nH]ccc23)s1.Cl.Cl (centres unmarked) [GSK1383281],6%,0%,1%,79%,56%,19%,0%,90.3%,65%,2%,0%,91.9%,13%,16%,0%,68%,0%,0%,0%,0%
Cn1cc(-c2ccc3c(c2)CCN3C(=O)Cc2cc(F)cc(F)c2F)c2c(N)ncnc21 [GSK2634140],15%,28%,82%,0%,11%,38%,1%,0%,0%,10%,38%,7%,84%,0%,32%,8%,18%,0%,8%,26%
Cc1ccc(NC(=O)c2ccc(Cl)c(Cl)c2)cc1-c1ccc(C(=O)Nc2ccncc2)cc1 [GSK1398460],0%,6%,0%,5%,27%,0%,0%,14%,0%,0%,0%,16%,2%,16%,0%,0%,0%,0%,7%,0%
Cc1ccccc1CC(=O)N1CCc2cc(-c3cn(C)c4ncnc(N)c34)ccc21 [GSK2603346],30%,5%,85%,0%,9%,100%,0%,0%,0%,0%,58%,89%,97%,0%,29%,34%,0%,0%,0%,21%
O=C(Nc1n[nH]c2nc(-c3cccc(O)c3)ccc12)C1CC1 [SB-711805],0%,0%,97.2%,13%,98.4%,18%,0%,0%,0%,0%,7%,4%,2%,19%,0%,0%,0%,0%,8%,8%
O=C(Nc1c(F)cccc1F)c1cc(C(=O)c2ccccc2F)c[nH]1 [GSK1326180],18%,0%,4%,6%,0%,0%,0%,0%,2%,9%,16%,0%,0%,0%,0%,0%,0%,0%,5%,0%

# Reference: publication PMC5540273 (PLoS ONE, 2017)
